Source: PubChem BioAssay (National Center for Advancing Translational Sciences (NCATS))
Only some compounds are listed: those with a hit (about 11% of all), similar ones and a draw of the others.
KDM4E inh: JMJD2E (human) inhibition. B2RXH2. JMJD2E catalytic domain, FDH-coupled NADH fluorescence (FDH is formaldehyde dehydrogenase). Potency, µM (top dose mostly 57.1 µM), hits mostly inhibitors. 230,000 tested, 1.6% active; note: nearly all actives have a fitted effect of over 50% in size
Target sequence (B2RXH2 1-337 limits assumed): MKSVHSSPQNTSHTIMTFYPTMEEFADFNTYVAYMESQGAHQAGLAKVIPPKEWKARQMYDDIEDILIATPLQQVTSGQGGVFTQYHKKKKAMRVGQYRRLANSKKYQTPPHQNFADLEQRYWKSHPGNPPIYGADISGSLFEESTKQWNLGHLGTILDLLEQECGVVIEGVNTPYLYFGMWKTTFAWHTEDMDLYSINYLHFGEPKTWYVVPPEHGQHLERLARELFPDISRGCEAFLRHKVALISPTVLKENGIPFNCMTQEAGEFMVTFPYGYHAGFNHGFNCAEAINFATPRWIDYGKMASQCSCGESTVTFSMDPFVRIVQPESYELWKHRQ
PNC inhibitor: blocks assembly of the perinucleolar compartment. PC3M PTB-GFP, PNC prevalence imaging, 16 h; stronger effect = lower value. activity change (PNC), negative = inhibition, % at 10 µM. 140,000 tested, 3.1% active. AID 2417;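 active = readout at or below -70, meaning at least 70% loss of cells showing the perinucleolar compartment, a nuclear body marking cancer cells; inconclusive = readout between -30 and a set limit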
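Read-out is percentage of cells bearing a perinucleolar compartment, from automated 20x imaging of fixed, Hoechst-stained PC3M PTB-GFP cells. Cells were seeded 4 h, then exposed 16 h to compound (23 nl of library stock) in duplicate plates.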
HPGD block: HPGD (human) dehydrogenase inhibition. P15428. purified HPGD, NADH fluorescence kinetic, PGE2 substrate. Potency, µM, hits mostly inhibitors. 150,000 tested, 4.3% active. AID 894
Target sequence (P15428 whole entry, looked up): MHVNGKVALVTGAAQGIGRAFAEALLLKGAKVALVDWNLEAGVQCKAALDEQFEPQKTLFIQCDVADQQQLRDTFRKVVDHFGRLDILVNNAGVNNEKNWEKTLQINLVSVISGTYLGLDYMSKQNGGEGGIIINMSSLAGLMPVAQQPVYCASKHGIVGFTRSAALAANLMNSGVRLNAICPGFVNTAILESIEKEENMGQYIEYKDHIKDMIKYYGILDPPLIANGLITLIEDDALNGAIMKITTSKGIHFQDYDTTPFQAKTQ
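NADH formation kinetics: reaction with 30 uM PGE2 and 1 mM NAD+ (final), 20 nM enzyme, Tris-HCl pH 8 with Tween 20, after 15 min compound preincubation at room temperature. Fluorescence change, last versus first of five reads.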
ALDH1A1 inh: inhibitors of human aldehyde dehydrogenase 1A1 | P00352 | Purified ALDH1A1, NADH fluorescence, propionaldehyde substrate | Potency, µM (top dose mostly 75.3 µM), hits mostly inhibitors | 220,000 tested, 7.3% active | AID 1030
Each line names hits and unclear results; the compound was inactive in the other large screens. Unless noted, calls come from the whole dose curve; as a rule, active = well fitted inhibition curve with a large enough effect (not every such curve was filed as active); inconclusive = small, poorly fitted or top-dose-only effect, or another doubt; inactive = no such curve, though single readings can be large or run the other way.

O=C(NC1CCCCCC1)c1ccc(N2CCCC2=O)cc1	PNC inhibitor inconclusive, HPGD block inconclusive
CN(C)c1ccc(N=Nc2ccccc2C(=O)OCC(=O)NC2CCCC2)cc1	PNC inhibitor -115 (no result: HPGD block)
COCCn1nnnc1C(c1ccccc1OC)N1CCN(c2ccccc2F)CC1 (centres undefined)	none
O=C(Nc1cnn(Cc2ccc(Cl)c(Cl)c2)c1)c1nc2ncccn2n1	HPGD block 20µM
CCOC(=O)CSC1=C(C#N)C(c2ccccc2)C(C(C)=O)=C(C)N1 (centres undefined)	ALDH1A1 inh 32µM
C[C@@H]1Oc2ccc(C(=O)C[C@@H](C(=O)O)c3ccc4c(c3)OCO4)cc2O1	none (no result: KDM4E inh, PNC inhibitor)
O=C1c2ccccc2S(=O)(=O)N1CC1CC(c2ccccc2Cl)=NO1 (centres undefined)	HPGD block 14.1µM, ALDH1A1 inh 12.6µM
O=c1c2ccccc2nc(-c2ccccc2)n1Cc1ccc(Cl)cc1	ALDH1A1 inh 6.3µM
Cc1sc2nc(C3CC3)nc(SCC(=O)NCc3ccco3)c2c1C	ALDH1A1 inh inconclusive
COc1cc(C)c(NC(=S)Nc2cccc(Cl)c2C)cc1OC	KDM4E inh inconclusive, ALDH1A1 inh inconclusive
COc1ccc(CCC(=O)O)cc1OC	none (no result: PNC inhibitor, HPGD block, ALDH1A1 inh)
COc1ccc2[nH]cc(CCn3ccc(O)c(C/C=C/c4ccccc4)c3=O)c2c1	ALDH1A1 inh 14.1µM (no result: PNC inhibitor, HPGD block)
Cc1ccccc1CN1CCN(CC2CC3C=CC2C3)CC1 (centres undefined)	KDM4E inh inconclusive
CC(C)C(Nc1ncnc2c1oc1ccccc12)C(=O)O (centres undefined)	KDM4E inh inconclusive (no result: PNC inhibitor, HPGD block)
O=C1CCCC2=C1C(c1ccc(Br)cc1)c1c([nH]c(=S)[nH]c1=O)N2 (centres undefined)	KDM4E inh inconclusive, HPGD block 7.08µM, ALDH1A1 inh inconclusive
COc1ccc(C2=NOC(C(=O)NCc3ccco3)C2)cc1 (centres undefined)	HPGD block inconclusive, ALDH1A1 inh 22.4µM
Cc1cccc2cc(C(c3nnnn3C3CCCC3)N3CCOCC3)c(=O)[nH]c12 (centres undefined)	KDM4E inh inconclusive, ALDH1A1 inh inconclusive
O=C1OC2(CCCCC2)OC(=O)C1=CNc1nc2ccccc2s1	PNC inhibitor inconclusive, ALDH1A1 inh 11.2µM
COC(=O)/C(=C1/Oc2ccc(C)cc2S1)C(F)(F)F	PNC inhibitor inconclusive
COc1cccc(C(=O)N(C)c2nnc(-c3ccncc3)s2)c1	KDM4E inh inconclusive
CCOc1ccc(C(=S)N2CCCC2)cc1	ALDH1A1 inh inconclusive
Cc1cccc2cc(CN(C(=S)NCC(C)C)C3CCCC3)c(=O)[nH]c12	none
COc1ccc(CC(=O)Nc2ccc(-c3noc(-c4cc(OC)c(OC)c(OC)c4)n3)cc2)cc1	KDM4E inh inconclusive, PNC inhibitor -100, HPGD block inconclusive
Cn1c(Cl)cnc1C(O)c1ccccc1 (centres undefined)	none
COc1c(F)c(F)c(C(=O)O)c(Nc2ccc(C)cc2C)c1F	none (no result: PNC inhibitor, HPGD block)
C/C(=N\NC(=O)CN1CCN(S(=O)(=O)c2ccc(C)cc2)CC1)c1ccncc1	none (no result: PNC inhibitor, HPGD block, ALDH1A1 inh)
CC1CCC(NC(=O)C2CCC(CNS(=O)(=O)c3cccc4nsnc34)CC2)CC1 (centres undefined)	ALDH1A1 inh inconclusive
Cc1ccc2nc(NC(=O)CN(C)S(=O)(=O)c3cccc4nsnc34)sc2c1	PNC inhibitor -122
CCOC(=O)CN1C(=O)N[C@@H](c2ccccc2)C(C(C)=O)=C1C	none
O=C(NCc1cccs1)C1CCN(S(=O)(=O)c2ccccc2F)CC1	none (no result: PNC inhibitor, HPGD block, ALDH1A1 inh)
Cc1sc2nc(CSCC(=O)Nc3ccc(N4CCOCC4)cc3)[nH]c(=O)c2c1C	ALDH1A1 inh 11.2µM (no result: PNC inhibitor, HPGD block)
Cc1c(Cl)cccc1-n1nnnc1-c1cccs1	PNC inhibitor inconclusive, ALDH1A1 inh 11µM
CCCCCCCCC1CO1 (centres undefined)	none (no result: KDM4E inh, PNC inhibitor)
COc1ccc(C(=O)Nc2ccc(N3CCCC3)cc2)cc1	ALDH1A1 inh inconclusive
O=C(NCc1ccc2c(c1)OCO2)c1ccc(C2SCC(=O)N2Cc2ccco2)cc1 (centres undefined)	PNC inhibitor inconclusive, HPGD block inconclusive, ALDH1A1 inh 7.1µM
CC1=NN(C(N)=S)C(=O)C1N=Nc1ccccc1 (centres undefined)	ALDH1A1 inh 22µM (no result: PNC inhibitor, HPGD block)
O=C(c1ccco1)N1CCN(c2ncnc3scc(-c4ccccc4)c23)CC1	ALDH1A1 inh 11µM
COc1cccc(-n2nnc3c(=O)n(Cc4ccc(F)cc4)cnc32)c1	HPGD block 28µM
Cc1cc(Cl)c(OCCOCCN2CCCCC2)c(Br)c1	PNC inhibitor -102, ALDH1A1 inh inconclusive
Cc1cc(N2CCN(C/C=C/c3ccccc3)CC2)n2ncnc2n1	HPGD block 28µM
O=C(NCc1ccco1)c1cnn2c1NC(c1ccc(Br)cc1)CC2C(F)(F)F (centres undefined)	none
CC1(C)CC(=O)C2=C(C1)Nc1[nH]c(=S)[nH]c(=O)c1C2c1ccccc1 (centres undefined)	KDM4E inh inconclusive, HPGD block 8.91µM, ALDH1A1 inh inconclusive
O=C(NCc1n[nH]c(=S)n1-c1ccccc1)c1ccc(S(=O)(=O)N2CCCCC2)cc1	ALDH1A1 inh 11µM (no result: PNC inhibitor, HPGD block)
COCCN=C1NN=C(c2ccc(C)c([N+](=O)[O-])c2)CS1	ALDH1A1 inh inconclusive (no result: PNC inhibitor, HPGD block)
Cc1cc(C)n(CC(=O)N/N=C/c2cc([N+](=O)[O-])ccc2O)n1	HPGD block inconclusive
Cn1c(CO)cnc1SCC(=O)c1ccc(Cl)cc1	ALDH1A1 inh 22µM (no result: PNC inhibitor, HPGD block)
CC(C)=CCc1c(O)cc2oc3c(CC=C(C)C)c(O)c(O)c(CC=C(C)C)c3c(=O)c2c1O	KDM4E inh 28µM (no result: PNC inhibitor, HPGD block, ALDH1A1 inh)
CC(C)C(C(=O)NCC1CCCO1)N(Cc1ccco1)C(=O)CNS(=O)(=O)c1ccc(F)cc1 (centres undefined)	none
CSC1=C(C#N)C(c2ccccc2)C(C(C)=O)=C(C)N1 (centres undefined)	none (no result: PNC inhibitor, HPGD block)
COc1cc(N=c2ssnc2Cl)cc(OC)c1OC	KDM4E inh 17.8µM, PNC inhibitor inconclusive, HPGD block 2.24µM, ALDH1A1 inh 2.82µM
c1ccc2c(c1)OCCOCCOCCOCCOc1ccccc1OCCOCCOCCO2	none
C=CCOC(=O)C1=C(C)Nc2nnnn2C1c1cccs1 (centres undefined)	PNC inhibitor inconclusive, ALDH1A1 inh 6.31µM
C=CCNC(=O)c1sc(=S)n(-c2ccc(C(=O)OCC)cc2)c1N	HPGD block 15.8µM, ALDH1A1 inh 12.6µM
Cc1ccc(NC(=O)c2cc(N3C(=O)C4CCCCC4C3=O)ccc2N2CCOCC2)cc1 (centres undefined)	ALDH1A1 inh 22µM (no result: PNC inhibitor, HPGD block)
COC(=O)/C(=N\Nc1ccc(Cl)cc1)Sc1nnc(-c2ccc(OC)cc2)n1C	PNC inhibitor inconclusive
CN1C=CC=C/C1=C1\SC(=S)N(C2CCCCC2)C1=O	ALDH1A1 inh 14µM
CC(=O)N(Cc1ccccc1)Cc1cn(CCC#N)nc1-c1cccc([N+](=O)[O-])c1	none (no result: PNC inhibitor, HPGD block)
COC(=O)C1=COC(O[C@H]2OC(CO)[C@H](O)C(O)C2O)[C@H]2C1C(=O)C[C@@H]2C (some centres undefined)	none (no result: PNC inhibitor)
Cc1cc2n(n1)SC(Nc1ccc(F)cc1)N2 (centres undefined)	ALDH1A1 inh 28µM
NS(=O)(=O)c1ccc(CCNC(=S)NC2CCCCC2)cc1	none (no result: PNC inhibitor, HPGD block, ALDH1A1 inh)
O=C(C1CCCO1)N1CCN(c2c3c(nc4cc(-c5ccc(F)cc5)nn24)CCC3)CC1 (centres undefined)	HPGD block inconclusive, ALDH1A1 inh 22µM
CCOC(=O)N1CCC(NC(=O)C2CCCN(Cc3nc(-c4cccc(Cl)c4)oc3C)C2)CC1 (centres undefined)	none
O=c1cnc2cnc(Oc3ccccc3)nc2n1Cc1ccc(F)cc1	ALDH1A1 inh inconclusive (no result: KDM4E inh, PNC inhibitor)
COc1ccc(Cn2c(=S)[nH]c3cc(OC)c(OC)cc3c2=O)cc1	none (no result: PNC inhibitor, HPGD block)
O=C(NC(Cc1c[nH]c2ccccc12)C(=O)OCC(=O)c1cccc2ccccc12)c1cccs1 (centres undefined)	none
COc1ccc(/C=N/N2C(=O)CSC2=S)cc1	ALDH1A1 inh inconclusive
CC(C)N1C(=O)S/C(=C/c2ccc(Sc3nc4ccccc4[nH]3)o2)C1=O	PNC inhibitor inconclusive, ALDH1A1 inh 7.1µM
